{"source": "paper PMC8769072", "about": "“Proteome‐scale mapping of binding sites in the unstructured regions of the human proteome” (Molecular Systems Biology, 2022)", "molecular_target": "ZMYND11 480-602, Q15326", "sequence (Q15326 480-602)": "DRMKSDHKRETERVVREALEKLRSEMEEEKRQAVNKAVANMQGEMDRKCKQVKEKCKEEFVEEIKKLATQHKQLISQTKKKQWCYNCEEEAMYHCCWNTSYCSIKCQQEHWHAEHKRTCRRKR", "data": [{"binder": "MPVLESSSWPASKGLG", "note": "[NSD1, Q96L73]", "values": [{"measurement": "selected by phage display", "value": "confidence 3 (active)"}]}, {"binder": "GMPALESVTIGDDIWD", "note": "[TDRD5, Q8NAT2]", "values": [{"measurement": "selected by phage display", "value": "confidence 2 (active)"}]}, {"binder": "MVVSMPNLQDIAMPEL", "note": "[DENND3, A2RUS2]", "values": [{"measurement": "selected by phage display", "value": "confidence 3 (active)"}]}, {"binder": "EVEASMPQLWAGDSEG", "note": "[ZNF484, Q5JVG2]", "values": [{"measurement": "selected by phage display", "value": "confidence 2 (active)"}]}, {"binder": "QFHPTPPPLQHYTLED", "note": "[CBFA2T2, O43439]", "values": [{"measurement": "selected by phage display", "value": "confidence 2 (active)"}]}, {"binder": "NQEQPTTLSMPLLMVS", "note": "[ENO4, A6NNW6]", "values": [{"measurement": "selected by phage display", "value": "confidence 2 (active)"}]}, {"binder": "AVFPDDMPTLSALPWE", "note": "[KMT2A, Q03164]", "values": [{"measurement": "selected by phage display", "value": "confidence 3 (active)"}]}]}
